Reference: PubChem BioAssay (Tox21)
Values joined by “and” are separate entries in the source; they are usually repeats but may differ in a detail not shown here. Equal values may be shown once. Results filed as inconclusive are left out. Some compounds were tested as several samples or in several runs, with calls that do not always agree. Active and inactive are the calls of the source. Unless noted, calls follow the shape of the dose curve; as a rule, active = well fitted curve in the direction sought with a large enough effect in the repeat runs; inconclusive = weak or mixed curves; inactive = no such curve, though single readings can be large; an effect the other way counts as inactive or inconclusive.

Tests used:
[1] = qHTS assay to identify small molecule agonists of the hypoxia (HIF-1) signaling pathway - cell viability counter screen (AID 1224844; calls by dose curve; also: nearly all actives have a fitted effect of over 50% in size)
Procedure, shortened: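 Cytotoxicity was measured in parallel with the HRE-driven beta-lactamase readout: after 17 hrs of compound exposure at 37C, HRE-bla ME-180 cells received CellTiter-Glo and luminescence was recorded 30 min later.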

[2] = qHTS assay to identify small molecule agonists of H2AX (AID 1224845; active = well fitted activation curve with a large enough effect in the signal ratio in the repeat runs, not every such curve was filed as active; the % refers to the signal ratio)
Procedure, shortened: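 Phospho-H2AX Ser139 measured by HTRF (ex 320 nm; em 665 and 620 nm) after 24 hr antibody incubation. Compounds, 15 concentrations, 0.76% DMSO, were applied to CHO-K1 cells for 3hr at 37C before lysis.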

[3] = qHTS assay to identify small molecule agonists of the hypoxia (HIF-1) signaling pathway (AID 1224846; active = well fitted activation curve with a large enough effect in the signal ratio in the repeat runs, not every such curve was filed as active; the % refers to the signal ratio)
Procedure, shortened: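 Compounds from the Tox21 10K library, dissolved in DMSO, are tested for induction of a hypoxia response element–controlled beta-lactamase reporter in ME-180 cells. Exposure lasts 17 hrs at 37C after a 5 hr settling period, followed by CCF4-AM FRET substrate.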

[4] = qHTS assay to identify small molecule agonists of H2AX - cell viability counter screen (AID 1224847; calls by dose curve;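 also: wild-type CHO-K1 cells; top concentration of the series differs between compounds; nearly all actives have a fitted effect of over 30% in size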)
Procedure, shortened: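 Counter-screen for viability: CellTiter-Glo ATP luminescence read after 3 h compound treatment (15-point titration, 0.76% DMSO final) of CHO-K1 cells at 37C, with 30 min room-temperature reagent incubation.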

[5] = qHTS RealTime-Glo MT Cell Viability Assay in HepG2 cells - 24 hour (AID 1224867); also: nearly all actives have a fitted effect of over 50% in size
Procedure, shortened: (§1)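 HepG2 suspension premixed with RealTime-Glo reagents is plated at 600 cells per well and left 5 h at 37 C/5% CO2. Compounds in DMSO then go in, and bioluminescence reflecting viable cell number is recorded over 40 h.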

[6] = qHTS RealTime-Glo MT Cell Viability Assay in HEK293 cells - 32 hour (AID 1224868); also: top concentration of the series differs between compounds; nearly all actives have a fitted effect of over 50% in size
Procedure, shortened: (§2)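 Reads taken at 0, 8, 16, 24, 32 and 40 h from the same wells. HEK293 cells (600/well) carried RealTime-Glo reagents from seeding, with compound added after a 5 h settle at 37 C.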

[7] = A CellTox Green Cytotoxicity Assay to monitor cytotoxicity in HEK293 cells - 0 hour (AID 1224869); also: nearly all actives have a fitted effect of over 50% in size
Procedure, shortened: (§3)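 Cells (HEK293, 600/well) and dye reagent are dispensed together. After 5 h at 37 C, 23 nL compound is pinned in. Plates stay at 37 C for 40 h with fluorescence read at 0h, 8h, 16h, 24h, 32h and 40h.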

[8] = qHTS RealTime-Glo MT Cell Viability Assay in HepG2 cells - 40 hour (AID 1224870); also: nearly all actives have a fitted effect of over 50% in size
Procedure, shortened: (§4)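 Real-time viability: cells seeded at 600 per well together with NanoLuc and cell-permeant prosubstrate, compounds added after 5 h incubation. Luminescence tracked at 0, 8, 16, 24, 32 and 40 h of exposure.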

[9] = A CellTox Green Cytotoxicity Assay to monitor cytotoxicity in HEK293 cells - 40 hour (AID 1224871); also: nearly all actives have a fitted effect of over 45% in size; also: potency is read from the fitted curve at half-maximal effect
Procedure, shortened: as §3

[10] = qHTS RealTime-Glo MT Cell Viability Assay in HEK293 cells - 16 hour (AID 1224872)
Procedure, shortened: as §2

[11] = qHTS RealTime-Glo MT Cell Viability Assay in HepG2 cells - 8 hour (AID 1224873); also: nearly all actives have a fitted effect of over 55% in size
Procedure, shortened: as §4

[12] = qHTS RealTime-Glo MT Cell Viability Assay in HEK293 cells - 40 hour (AID 1224874); conditions: RealTime-Glo luminescence; max response: stronger effect = lower value; also: nearly all actives have a fitted effect of over 50% in size
Procedure, shortened: (§5)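 Real-time viability in HEK293: signal arises when living cells convert a prosubstrate for NanoLuc in the medium, so luminescence tracks viable cell number. Compound (23 nL, DMSO) added 5 h post-seeding; kinetic reads at 0–40 h, 37 C.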

[13] = A CellTox Green Cytotoxicity Assay to monitor cytotoxicity in HEK293 cells - 24 hour (AID 1224875); also: nearly all actives have a fitted effect of over 45% in size
Procedure, shortened: as §3

[14] = qHTS RealTime-Glo MT Cell Viability Assay in HepG2 cells - 32 hour (AID 1224877); also: nearly all actives have a fitted effect of over 55% in size
Procedure, shortened: as §1

[15] = A CellTox Green Cytotoxicity Assay to monitor cytotoxicity in HepG2 cells - 24 hour (AID 1224878); also: nearly all actives have a fitted effect of over 45% in size
Procedure, shortened: (§6)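 Cells and non-lytic dye reagent are dispensed together (600 HepG2 cells/well) and incubated 5 h before DMSO compound transfer. Kinetic fluorescence is then recorded in the same wells during 40 h at 37 C.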

[16] = A CellTox Green Cytotoxicity Assay to monitor cytotoxicity in HepG2 cells - 40 hour (AID 1224879); also: nearly all actives have a fitted effect of over 40% in size
Procedure, shortened: as §6

[17] = qHTS RealTime-Glo MT Cell Viability Assay in HEK293 cells - 0 hour (AID 1224880); also: top concentration of the series differs between compounds; nearly all actives have a fitted effect of over 45% in size
Procedure, shortened: as §5

[18] = A CellTox Green Cytotoxicity Assay to monitor cytotoxicity in HepG2 cells - 16 hour (AID 1224876); also: nearly all actives have a fitted effect of over 45% in size
Procedure, shortened: as §6

[19] = qHTS assay to identify small molecule antagonists of the estrogen related receptor (ERR) signaling pathway from Tox21 library (AID 1224848); also: nearly all actives have a fitted effect of over 50% in size
Procedure, shortened: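 Luciferase luminescence (ONE-Glo, 30 min room temperature) was the read-out. Cells of the NTP-supplied ERR line, 2,000 per well, were given 6 h at 37 C before compound addition in DMSO and 18 h exposure at 37 C.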

[20] = qHTS assay to identify small molecule agonists of the estrogen related receptor (ERR) signaling pathway from Tox21 library (AID 1224849; calls by dose curve; also: nearly all actives have a fitted effect of over 15% in size); conditions: ERR reporter cell line, ONE-Glo luciferase, 18 h
Procedure, shortened: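 Cells carrying the ERR reporter were plated and allowed to settle for 6 h, exposed to library compounds for 18 h at 37 C, then lysed with ONE-Glo and luminescence measured.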
% is scaled to controls: 0 for no effect and ±100 for the full control effect.

CC(=O)OC[C@H]1O[C@@](COC(C)=O)(O[C@H]2O[C@H](COC(C)=O)[C@@H](OC(C)=O)[C@H](OC(C)=O)[C@H]2OC(C)=O)[C@@H](OC(C)=O)[C@@H]1OC(C)=O
inactive: Potency [1] | Potency [2] | outcome [3] | Potency [4] | Potency [5] | Potency [6] | Potency [7] | Potency [8] | Potency [9] | Potency [10] | Potency [11] | max response [12] -0.774% and 5.83% | Potency [13] | Potency [14] | Potency [15] | Potency [16] | Potency [17]

CN1CCCC1=O
inactive: Potency [1] | Potency [2] | outcome [3] | Potency [4] | Potency [5] | Potency [6] | Potency [7] | Potency [8] | Potency [10] | Potency [11] | max response [12] 8.67% and -2.64% | Potency [13] | Potency [18] | Potency [14] | Potency [15] | Potency [16] | Potency [17]

CCCCCC(C)=O
inactive: Potency [1] | Potency [2] | outcome [3] | Potency [4] | Potency [19] | activity change, positive = activation ([20]; at 92.4 µM (top of the series)) 9.83% and 4.6% | Potency [5] | Potency [6] | Potency [7] | Potency [8] | Potency [10] | Potency [11] | max response [12] 0.796% and 0.918% | Potency [13] | Potency [14] | Potency [15] | Potency [16] | Potency [17]

CC(C=O)Cc1ccc(C(C)(C)C)cc1 (configuration not stated)
inactive: Potency [1] | Potency [2] | outcome [3] | Potency [4] | Potency [19] | activity change, positive = activation ([20]; at 92.4 µM (top of the series)) -5.89% and -7.2% | Potency [5] | Potency [6] | Potency [7] | Potency [9] | Potency [10] | Potency [11] | Potency [13] | Potency [18] | Potency [14] | Potency [15] | Potency [16] | Potency [17]

CCCOCC(C)O (configuration not stated)
inactive: Potency [1] | Potency [2] | outcome [3] | Potency [4] | Potency [19] | activity change, positive = activation ([20]; at 92.4 µM (top of the series)) 5.9% and 6.38% | Potency [5] | Potency [6] | Potency [7] | Potency [10] | Potency [11] | Potency [13] | Potency [18] | Potency [14] | Potency [15] | Potency [16] | Potency [17]

Cc1ccc(Cl)cc1
inactive: Potency [1] | Potency [2] | outcome [3] | Potency [4] | Potency [5] | Potency [6] | Potency [7] | Potency [8] | Potency [9] | Potency [10] | Potency [11] | max response [12] 3.18% and 19.9% | Potency [13] | Potency [14] | Potency [15] | Potency [16] | Potency [17]

C=CC(C)(C)C
inactive: Potency [1] | Potency [2] | outcome [3] | Potency [4] | Potency [19] | activity change, positive = activation ([20]; at 92.4 µM (top of the series)) 1.24% and -3.33% | Potency [5] | Potency [6] | Potency [7] | Potency [9] | Potency [10] | Potency [11] | max response [12] 1.9% and -10.6% | Potency [13] | Potency [14] | Potency [15] | Potency [16] | Potency [17]

CCCCCCCCCCCCCC(=O)O
inactive: Potency [1] | Potency [2] | outcome [3] | Potency [4] | Potency [19] | activity change, positive = activation ([20]; at 92.4 µM (top of the series)) -1.8% and -13.1% | Potency [5] | Potency [6] | Potency [7] | Potency [8] | Potency [10] | Potency [11] | max response [12] -22.5% and -9.69% | Potency [13] | Potency [18] | Potency [14] | Potency [15] | Potency [16] | Potency [17]

COc1ccccc1[N+](=O)[O-]
inactive: Potency [1] | Potency [2] | outcome [3] | Potency [4] | Potency [19] | activity change, positive = activation ([20]; at 92.4 µM (top of the series)) 2.88% | Potency [6] | Potency [7] | Potency [8] | Potency [9] | Potency [10] | Potency [11] | Potency [13] | Potency [14] | Potency [15] | Potency [16] | Potency [17]

Cc1ccc(C(C)C)cc1
inactive: Potency [1] | Potency [2] | outcome [3] | Potency [4] | Potency [5] | Potency [6] | Potency [7] | Potency [8] | Potency [9] | Potency [10] | Potency [11] | Potency [13] | Potency [18] | Potency [14] | Potency [15] | Potency [16] | Potency [17]

CC1(C)[C@@H](O[C@H]2O[C@H](C(=O)O)[C@@H](O)[C@H](O)[C@H]2O[C@@H]2O[C@H](C(=O)O)[C@@H](O)[C@H](O)[C@H]2O)CC[C@]2(C)[C@H]3C(=O)C=C4[C@@H]5C[C@@](C)(C(=O)O)CC[C@]5(C)CC[C@@]4(C)[C@]3(C)CC[C@@H]12
inactive: Potency [1] | Potency [2] | outcome [3] | Potency [4] | Potency [19] | activity change, positive = activation ([20]; at 42.5 µM (top of the series)) 2.2% and 1.06% | Potency [5] | Potency [6] | Potency [7] | Potency [10] | Potency [11] | max response [12] -4.4% and 0.425% | Potency [13] | Potency [18] | Potency [14] | Potency [15] | Potency [16]

O=C1CCCCCCCCCCC1
inactive: Potency [1] | Potency [2] | Potency [4] | Potency [5] | Potency [6] | Potency [7] | Potency [8] | Potency [10] | Potency [11] | max response [12] -9.58% and -0.296% | Potency [13] | Potency [18] | Potency [14] | Potency [15] | Potency [16] | Potency [17]

CC(C)(C)NC[C@H](O)COc1nsnc1N1CCOCC1
inactive: Potency [1] | Potency [2] | Potency [4] | Potency [6] | Potency [7] | Potency [8] | Potency [10] | Potency [11] | Potency [13] | Potency [14] | Potency [15] | Potency [16] | Potency [17]
inactive and 3.38 µM (active): Potency [9]

Nc1cccc(N)n1
inactive: Potency [1] | outcome [3] | Potency [4] | Potency [6] | Potency [7] | Potency [9] | Potency [10] | Potency [11] | max response [12] 0.328% and -0.427% | Potency [13] | Potency [18] | Potency [14] | Potency [15] | Potency [16] | Potency [17]
